Data: PubChem BioAssay (EPA / NIEHS)
Where “and” joins values, the source holds several entries; their conditions need not be identical. Equal entries are not always repeated. The source holds several records for some structures; these can differ, active in one and inactive in another. Calls of active or inactive are those of the source. How the source made its calls: active means hit-call score of the fitted dose curve at least 0.9, where 1 is the maximum; inactive means score below 0.9.

Target: Signal transducer and activator of transcription 3 (Homo sapiens) (UniProt P40763)
Sequence (P40763 whole entry, looked up): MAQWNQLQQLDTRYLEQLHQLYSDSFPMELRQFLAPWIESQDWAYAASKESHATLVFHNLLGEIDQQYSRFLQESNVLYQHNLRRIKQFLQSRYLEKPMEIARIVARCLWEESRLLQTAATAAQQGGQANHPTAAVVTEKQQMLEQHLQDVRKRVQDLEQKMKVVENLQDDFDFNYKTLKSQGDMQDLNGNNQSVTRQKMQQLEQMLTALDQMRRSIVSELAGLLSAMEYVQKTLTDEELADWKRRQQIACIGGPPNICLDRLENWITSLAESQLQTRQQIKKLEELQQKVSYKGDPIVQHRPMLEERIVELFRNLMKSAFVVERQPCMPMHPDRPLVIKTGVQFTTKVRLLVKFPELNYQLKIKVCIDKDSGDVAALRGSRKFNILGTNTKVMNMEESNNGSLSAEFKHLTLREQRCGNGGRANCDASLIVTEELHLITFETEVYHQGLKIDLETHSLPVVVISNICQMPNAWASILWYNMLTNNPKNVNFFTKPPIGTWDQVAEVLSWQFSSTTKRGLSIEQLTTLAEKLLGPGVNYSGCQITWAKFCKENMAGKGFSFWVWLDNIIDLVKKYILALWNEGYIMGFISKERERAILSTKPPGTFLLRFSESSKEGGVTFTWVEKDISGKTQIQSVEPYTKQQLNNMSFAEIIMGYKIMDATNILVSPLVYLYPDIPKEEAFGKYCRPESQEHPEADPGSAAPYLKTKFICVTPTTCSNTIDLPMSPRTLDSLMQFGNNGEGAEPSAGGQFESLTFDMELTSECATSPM
Assay: ATG_STAT3_CIS: Attagene CIS-FACTORIAL HepG2 Assay for human Signal Transducer and Activator of Transcription 3 (STAT3) (AID 2282963)
Details: HepG2, Attagene cis-factorial STAT3 reporter transcription; actives raise or lower the signal
Outline: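 Endogenous STAT3-responsive cis-element activity was read in transiently transfected HepG2 cells after 24 h treatment. Reporter transcripts were quantified via RT-PCR and capillary electrophoresis, with DMSO as negative control and bidirectional curve fitting.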

| SMILES | outcome | AC50 |
| --- | --- | --- |
| Sc1ccccc1 | inactive |  |
| O=C(O)C(F)(F)C(F)(F)C(F)(F)C(F)(F)C(F)(F)C(F)(F)C(F)(F)C(F)(F)F | inactive |  |
| CCC(=O)O[C@H]1CC[C@H]2[C@@H]3CCC4=CC(=O)CC[C@]4(C)[C@H]3CC[C@]12C | inactive |  |
| CC#Cc1cc(C)nc(Nc2ccccc2)n1 | inactive |  |
| CN(C)CCO | inactive |  |
| ClC1=C(Cl)[C@]2(Cl)[C@@H]3[C@@H]4C[C@@H]([C@H]5O[C@@H]45)[C@@H]3[C@@]1(Cl)C2(Cl)Cl | inactive |  |
| ClC(Cl)=C(c1ccc(Cl)cc1)c1ccc(Cl)cc1 | inactive |  |
| CC(C)(c1ccccc1)c1ccc(O)cc1 | inactive | 55.9 µM (active) and 54.6 µM (active) |
| CCOCCOC(C)=O | inactive |  |
| Oc1ccc(Cl)cc1Cl | inactive |  |
| Clc1ccc(Cl)cc1 | inactive |  |
| O=C(O)C(F)(F)C(F)(F)C(F)(F)C(F)(F)C(F)(F)C(F)(F)C(F)(F)C(F)(F)C(F)(F)F | inactive |  |
| O=C(N[C@H]1CN2CCC1CC2)c1cc2ccoc2cn1 | inactive |  |
| Cc1cccc([N+](=O)[O-])c1 | inactive |  |
| Cc1ccc(O)c(C)c1 | inactive |  |
| Cc1cccc(C)c1N | inactive |  |
| c1cc2ccc3cccc4ccc(c1)c2c34 | inactive |  |

| SMILES | outcome | AC50 |
| --- | --- | --- |
| C1CC2OC2CC1C1CO1 (centres undefined) | inactive |  |
| Cc1cc2c3c(c1)C(c1ccccc1)=N[C@@H](NC(=O)c1ccncc1)C(=O)N3CC2 | inactive |  |
| NS(=O)(=O)C(F)(F)C(F)(F)C(F)(F)C(F)(F)C(F)(F)C(F)(F)C(F)(F)C(F)(F)F | inactive |  |
| CCCCCCCCCC[N+](C)(C)CCCCCCCCCC | inactive |  |
| CCCCCCCCOC(=O)c1ccccc1C(=O)OCCCCCCCC | inactive |  |
| CCSC(=O)N(CC)C1CCCCC1 | inactive |  |
| CCCN(CCC)N=O | inactive |  |
| C=CC(N)=O | inactive |  |
| Clc1ccc(C(c2ccccc2Cl)C(Cl)(Cl)Cl)cc1 (centres undefined) | inactive |  |
| Nn1cnnc1 | inactive |  |
| CCC(C)(CC)c1cc(NC(=O)c2c(OC)cccc2OC)on1 | inactive |  |
| Oc1c(Cl)c(Cl)c(Cl)c(Cl)c1Cl | inactive |  |
| CC(C)(O)C(=O)Nc1ccc([N+](=O)[O-])c(C(F)(F)F)c1 | inactive |  |
| Cc1ccccc1CO[C@@H]1C[C@@]2(C(C)C)CC[C@]1(C)O2 | inactive |  |
| Cc1cc(O)ccc1Cl | inactive |  |
| CC(c1ccc(O)cc1)(c1ccc(O)cc1)c1ccc(O)cc1 | inactive |  |
